From PubChem BioAssay
Shn3 inh set2: inhibitors of Schnurri-3 3'UTR reporter in osteoblasts; Clone20 osteoblast Shn3 3'UTR firefly luciferase, 24 h; inhibition, % at 12.5 µM; 360,000 tested, 0.52% active; AID 588674;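 active = mean inhibition of at least 75% with every replicate also reaching 75%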
ABHD5 PLIN5 PPI: inhibitors of human ABHD5-perilipin-5 interaction; Q00G26+Q8WTS1; Split G. princeps luciferase complementation, luminescence, 4 h; inhibition, % at 4 µM; 360,000 tested, 0.78% active; AID 602281;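 active = inhibition above the mean inhibition across every tested compound plus 3 SD, cut at about 22% in these data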
Target sequence (Q00G26 whole entry, looked up): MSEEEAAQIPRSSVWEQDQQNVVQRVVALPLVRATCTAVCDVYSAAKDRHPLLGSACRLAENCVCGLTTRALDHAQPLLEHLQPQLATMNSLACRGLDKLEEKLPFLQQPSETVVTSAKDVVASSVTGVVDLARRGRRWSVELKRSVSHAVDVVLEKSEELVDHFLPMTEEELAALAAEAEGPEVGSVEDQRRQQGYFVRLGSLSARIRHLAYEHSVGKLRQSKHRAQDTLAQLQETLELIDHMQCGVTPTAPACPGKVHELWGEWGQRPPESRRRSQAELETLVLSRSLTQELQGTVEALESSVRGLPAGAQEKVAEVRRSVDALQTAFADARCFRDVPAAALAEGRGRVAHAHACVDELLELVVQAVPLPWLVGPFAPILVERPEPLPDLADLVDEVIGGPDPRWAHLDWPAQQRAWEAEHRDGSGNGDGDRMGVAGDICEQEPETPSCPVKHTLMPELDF
Target sequence (Q8WTS1 whole entry, looked up): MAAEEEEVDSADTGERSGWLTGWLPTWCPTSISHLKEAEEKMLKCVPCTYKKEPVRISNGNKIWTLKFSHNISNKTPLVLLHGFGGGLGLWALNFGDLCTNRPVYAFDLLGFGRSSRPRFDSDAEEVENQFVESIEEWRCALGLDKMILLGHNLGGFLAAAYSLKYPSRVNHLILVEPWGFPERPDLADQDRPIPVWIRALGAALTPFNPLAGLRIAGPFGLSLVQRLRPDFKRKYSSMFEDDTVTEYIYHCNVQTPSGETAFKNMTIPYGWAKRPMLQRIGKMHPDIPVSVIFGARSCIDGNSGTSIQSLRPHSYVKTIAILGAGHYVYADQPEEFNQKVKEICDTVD
PAX8 inh HTS: inhibitors of PAX8 transcriptional activity in RMG-I cells; AID 652154; inhibition, % at 12.6 µM; RMG-I TPO-luciferase reporter, SteadyGlo, 24 h; 360,000 tested, 1.2% active;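 active = mean replicate inhibition at least 60% with every replicate also reaching 60%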;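 note: luciferase light reporting Pax8 driven TPO promoter activity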
Peg3 promoter: Peg3 promoter activity inhibition | 360,000 tested, 1.7% active | inhibition, % at 20 µM | HeLa PEG-Prom luciferase reporter, luminescence, overnight;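 active = inhibition of at least 50% at 20 µM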
MITF TRPM1 inh: reduces MITF-dependent TRPM1 promoter luciferase signal | SK-MEL-5 TRPM1 promoter luciferase, 24 h | inhibition, % at 12.5 µM | 330,000 tested, 0.83% active;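 active = mean inhibition across replicates of 60% or more, whatever share of single replicates reaches that level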
EWS-Fli block: EWS/Fli transcriptional activity inhibition | A673 NR0B1-luciferase reporter, viability-normalised | AID 651661 | inhibition, % at 12.6 µM | 350,000 tested, 0.67% active;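 active = mean inhibition of at least 50% after viability correction, with every replicate also passing that limit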;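 note: firefly luciferase signal divided by Alamar Blue viability fluorescence both relative to DMSO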
A number is an active result; 0 = inactive; ? = inconclusive; - = no result given; ! = repeats disagree. An excerpt weighted towards active compounds, which were near 3% of everything screened.

SMILES	Shn3 inh set2	ABHD5 PLIN5 PPI	PAX8 inh HTS	Peg3 promoter	MITF TRPM1 inh	EWS-Fli block
C[C@@H]1CCCCO[C@@H](CN(C)CC2CCCCC2)[C@H](C)CN([C@H](C)CO)C(=O)c2cc(NC(=O)Nc3ccc(C(F)(F)F)cc3)ccc2O1	-	-	0	-	-	75.8
CC1CCN(CCOc2ccc(OCc3ccccc3)cc2)CC1	0	0	118	0	0	0
COc1cccc(C(=O)Oc2c(CN3CCOCC3)cc(Cl)c3cccnc23)c1	0	0	-	0	67	-
COc1ccc(NC(=O)Nc2cccc3c2O[C@@H](CN(C)Cc2ccc(Cl)c(Cl)c2)[C@@H](C)CN([C@H](C)CO)C3=O)cc1	-	-	-	-	-	0
O=C(OCc1ccccc1)c1ccc(NCc2cc(O)ccc2O)cc1	98.5	0	0	92.1	81.4	61.9
CN(C)c1ccc(C=c2c3cc(O)ccc3n3c2cc(-c2ccccc2)[n+]3C)cc1	0	0	73	0	90	0
C[C@H](CO)N1C[C@H](C)[C@@H](CN(C)S(=O)(=O)c2cccc(F)c2)Oc2ncc(-c3cccc(C(=O)N(C)C)c3)cc2C1=O	-	-	-	-	-	0
C(=C\c1ccccc1)/C=N/Nc1nc(N2CCCCC2)nc(N2CCCCC2)n1	0	0	-	51	0	-
C[C@@H]1CN([C@H](C)CO)S(=O)(=O)c2ccc(C#CC(C)(C)O)cc2O[C@@H]1CN(C)Cc1ccc(-c2ccccc2)cc1	-	-	-	-	-	0
CN1C(=O)c2cc(NS(C)(=O)=O)ccc2OC[C@H]2O[C@@H](CC(=O)NC3CCCCC3)CC[C@@H]21	-	-	0	-	-	0
CCCNC(=O)N1[C@H](CO)[C@@H](c2ccccc2)C12CN(C(=O)CC1CC1)C2	-	-	-	-	-	0
Cc1cc(NC(=O)c2ccc3c(c2)OCCO3)ccc1NC(=O)c1cc2ccccc2o1	0	0	0	0	0	0
O=C(Nc1ccccc1O)c1ccc2c(c1)C(=O)N(Cc1ccco1)C2=O	0	0	0	64	0	-
COc1ccccc1-c1cc2nc(C)c(CCC(=O)NCc3ccc(F)cc3)c(C)n2n1	0	0	0	0	0	0
O=C(CSc1nnc(-c2ccc(Cl)cc2Cl)n1C1CCCCC1)N1CCCC1	92	0	-	0	0	-
Cc1c(N/N=C(\C#N)C(=O)c2ccccc2)c(=O)n(-c2ccccc2)n1C	89.4	0	0	0	0	0
COc1ccc(NC(=O)c2ccc(-c3ccc(-c4noc(C)n4)cc3C)cc2)cc1N1CCN(C)CC1	0	0	0	64	?	0
Cc1noc(C)c1NC(=O)N(C)C[C@@H]1OCCCC[C@H](C)Oc2ccc(NC(=O)c3ccncc3)cc2C(=O)N([C@@H](C)CO)C[C@H]1C	-	-	0	-	-	0
CC(O)CNc1nc2c(c(=O)n(C)c(=O)n2C)n1Cc1cccc(C(F)(F)F)c1 (stereo not given)	0	0	0	0	0	-
Cc1ccc(NC(=O)Cc2cc(C(=O)O)c3ccccc3n2)c(C)c1	0	0	70	0	0	0
Cc1ccc(S(=O)(=O)N[C@H]2CC[C@H](CCn3cc(C4CC4)nn3)O[C@@H]2CO)cc1	-	-	0	-	-	0
Cc1ccc2c(c1)sc(-c1ccc(N(C)C)cc1)[n+]2C	0	0	0	0	62	0
CC(C)(C)N(Cc1ccc2c(c1)OCO2)C(=O)/C=C\S(=O)c1ccccc1 (stereo not given)	0	0	95.3	98.8	89.8	0
CCOC(=O)c1cnc2c(c(C)nn2C)c1Oc1cc(Cl)cc(Cl)c1	0	0	0	0	0	0
CO[C@@H]1CN(C)C(=O)c2ccc(NS(=O)(=O)c3ccccc3Cl)cc2OC[C@H](C)NC[C@@H]1C	-	-	-	-	-	0
SMILES	Shn3 inh set2	ABHD5 PLIN5 PPI	PAX8 inh HTS	Peg3 promoter	MITF TRPM1 inh	EWS-Fli block
CN1CCN(Cc2nc3ccccc3c(=O)n2Cc2nc(-c3ccccc3F)cs2)CC1	0	0	0	0	0	-
CSc1cccc(NC(=O)c2cnn3ccccc23)c1	0	0	0	0	0	0
COc1cccc(NC(=O)N2[C@H](CO)[C@H](c3ccccc3)[C@@H]2CNC(C)C)c1	-	-	0	-	-	0
Cc1ccc(S(=O)(=O)Nc2ccc3c(c2)C(=O)N([C@H](C)CO)C[C@H](C)[C@@H](CN(C)S(=O)(=O)c2ccc(Cl)cc2)OCCCC[C@H](C)O3)cc1	-	-	95	-	-	0
C[C@H]1CCCCO[C@H](CN(C)C(=O)NC2CCCCC2)[C@@H](C)CN([C@@H](C)CO)C(=O)c2cc(NC(=O)NC3CCCCC3)ccc2O1	-	-	66	-	-	0
Cc1ccc(NC(=O)C2CCN(S(=O)(=O)c3ccc4c(c3)NC(=O)C(C)S4)CC2)cc1Cl (stereo not given)	89	0	0	0	0	-
O=C(NC1CCCCCCC1)c1cc(COc2ccc3ncccc3c2)on1	87.9	0	0	0	0	0
CO[C@@H]1CN(C)C(=O)c2cc(NC(=O)c3ccccc3)ccc2OC[C@H](C)N(C)C[C@@H]1C	-	-	-	-	-	0
C[C@H](CO)N1C[C@H](C)[C@@H](CN(C)C(=O)Nc2cc(F)ccc2F)Oc2cc(-c3ccc(C#N)cc3)ccc2S1(=O)=O	-	-	0	-	-	0
Nc1c2ccccc2nc2ccccc12	0	0	0	96.4	84.0	0
CCn1c(C)cc(/C=C2/SC(=S)NC2=O)c1C	0	0	0	0	0	79
CCn1c2ccccc2c2cc([N+](=O)[O-])ccc21	0	0	0	0	0	0
O=c1[nH]c(/C=C/c2ccc(Cl)cc2Cl)c([N+](=O)[O-])c(=O)[nH]1	0	0	0	0	0	0
Cc1cccc(C)c1NS(=O)(=O)c1ccc(-c2cnc(C3CC3)o2)cc1	0	0	92.3	0	74.4	-
COc1ccc(NC(=O)N(C)C[C@H]2Oc3ccc(NS(=O)(=O)c4ccc(C)cc4)cc3CC(=O)N([C@@H](C)CO)C[C@@H]2C)cc1	-	-	0	-	-	0
O=C1c2ccccc2C(=O)c2c(NCCCN(CCO)CCO)cccc21	0	0	0	59	0	0
Cc1ccccc1NC1=C/C(=N\S(=O)(=O)c2ccc(C(=O)O)cc2)c2ccccc2C1=O	0	0	0	101	0	0
O=C(C[C@H]1CC[C@@H]2[C@H](COC[C@@H](O)CN2S(=O)(=O)c2cccc(F)c2)O1)Nc1ccc(-c2ccccc2)cc1	-	-	72.5	-	-	0
CCOc1ccc(/C=C/C(=O)c2cc(Br)ccc(=O)c2O)cc1	0	0	0	0	0	0
O=C(O)c1ccc(S(=O)(=O)c2ccccc2C(=O)O)c([N+](=O)[O-])c1	0	0	0	0	0	0
Cc1cc(NC(=O)C(C)SCC(=O)N(C)Cc2ccccc2F)no1 (stereo not given)	0	0	0	71.1	0	0
